The values that follow come from PubChem BioAssay AID568 (Sanford-Burnham Center for Chemical Genomics, 2006).

SMILES strings stand for the structures. In all, about 83,000 compounds went through this assay and fewer than 10 were called active. Only a sample is shown. Results with a measured potency or affinity are listed apart. A number with no mark means an inactive call. How the calls were made is not given here.

For this assay, the target named is Heat shock cognate 71 kDa protein (Homo sapiens) (UniProt P11142). The experiment in a line: Hsc70 inhibitors, probe displacement, primary screen, biochemical, fluorescence polarization (AID 568). The settings on record: mP, at 20 µM, active compounds read high. Background: In fluorescence polarisation assays a small probe gives low polarisation when free and higher when bound to something large.
Heat shock cognate 71 kDa protein (Homo sapiens), sequence (P11142 whole entry, looked up): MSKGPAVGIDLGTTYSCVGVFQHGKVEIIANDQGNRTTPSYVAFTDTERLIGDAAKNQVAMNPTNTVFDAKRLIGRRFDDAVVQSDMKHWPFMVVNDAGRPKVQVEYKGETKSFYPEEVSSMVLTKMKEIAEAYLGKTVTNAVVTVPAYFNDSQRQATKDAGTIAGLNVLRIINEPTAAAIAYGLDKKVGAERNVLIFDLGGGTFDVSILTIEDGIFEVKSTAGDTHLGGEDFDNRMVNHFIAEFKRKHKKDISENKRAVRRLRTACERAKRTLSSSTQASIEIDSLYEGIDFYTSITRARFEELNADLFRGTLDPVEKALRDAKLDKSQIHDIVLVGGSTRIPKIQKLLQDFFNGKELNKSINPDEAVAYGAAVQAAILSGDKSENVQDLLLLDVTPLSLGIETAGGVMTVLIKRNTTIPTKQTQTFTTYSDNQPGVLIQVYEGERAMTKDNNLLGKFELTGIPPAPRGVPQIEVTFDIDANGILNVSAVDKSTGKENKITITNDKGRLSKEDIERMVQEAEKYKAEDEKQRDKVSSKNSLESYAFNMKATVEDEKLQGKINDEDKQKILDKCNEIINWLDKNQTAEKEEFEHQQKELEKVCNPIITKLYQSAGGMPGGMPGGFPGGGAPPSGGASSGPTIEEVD
Heat shock cognate 71 kDa protein (Homo sapiens), sequence (P11142 whole entry, looked up): as above
On to `CN1C(=S)SC(/[N+]([O-])=C\c2ccco2)C1(C)C` (configuration not stated), for which the displacement is -8.3%.

Take `CCOC(=O)c1sc(NC(=O)C2CCCO2)c(C(=O)OC)c1C` (configuration not stated): the displacement is 2.1%.

In the case of `Cc1ccc(-c2cc3nc(C)cc(NCc4ccco4)n3n2)cc1`, the displacement was -12.6%.

Consider `CCOC(=O)N1CCC(N2C(=O)c3ccccc3C2Nc2ccc(Cl)cn2)CC1` (configuration not stated), for which the displacement is 0%.

With `CCC(=O)N1CCc2cc(Br)cc(S(=O)(=O)NCC3CCCO3)c21` (configuration not stated), the displacement is 5.2%.

For the compound `COc1ccc(-c2nnc3sc(CCN4C(=O)c5ccccc5C4=O)nn23)cc1`, the displacement is -0.6%.

Take `O=C(N1CCN(c2ccccc2)CC1)C(F)(F)C(F)(F)F`: the displacement is 8.8%.

Turning to `CCOC(=O)CCSCC(=O)Nc1cc(C)on1`, the displacement is 4.3%.

`Cc1ccc(NCc2nnc(SCC(=O)OC3CCCCC3)o2)c(C)c1`: the displacement is -6.7%.

For the compound `CCN1CCN(C(=O)c2sc3nc(C)nc(N4CCC(C)CC4)c3c2C)CC1`, the displacement is -3.6%.

For `CN(c1ccccc1)C(c1ccc(F)cc1)c1nnnn1C1CCCC1` (configuration not stated), the displacement was -4.6%.

`CCOC(=O)c1ccc(COC(=O)CNC(=O)CNC(=O)c2ccc(OC)cc2)o1`: the displacement is -3.7%.

For `CC(C)C(c1nnnn1Cc1ccc(F)cc1)N1CCSCC1` (configuration not stated), the displacement is -2.2%.

In the case of `COc1ccc(CCN2CNc3c(c(=O)n(C)c(=O)n3C)C2)cc1`, the displacement is 0.1%.

With `O=C(CSc1nnc(-c2ccncc2)n1CC1CCCO1)NCc1ccccc1` (configuration not stated), the displacement is -0.2%.

With `O=C(Nc1ccc(N2CCOCC2)cc1)c1cccc(S(=O)(=O)N2CCC(Cc3ccccc3)CC2)c1`, the displacement is -1.4%.

Regarding `Cc1ccc(OCC(=O)Nc2cc(-c3nn4c(C)nnc4s3)ccc2C)cc1`, the displacement was 4.5%.

On to `Clc1ccc(/C=N/c2c(-c3ccco3)nc3ccccn23)cc1`, for which the displacement was 3.7%.

On to `CC(NC(=O)c1ccc(CS(=O)(=O)c2cccc(C(F)(F)F)c2)o1)c1ccc2c(c1)OCCO2` (configuration not stated), for which the displacement was -1.8%.

`COc1ccc(C(=O)Oc2cccnc2)cc1`: the displacement was -4.3%.

As for `Cc1ccc(C)c2c1[nH]c1ccccc12`, the displacement was 1.5%.

For the compound `CC(C)Cc1cc(C(=O)N2N=C(C(F)F)CC2(O)C(F)F)c2ccccc2n1` (configuration not stated), the displacement is 1.5%.

As to `COc1cc2cc(C(c3nnnn3C3CCCC3)N3CCCCCC3)c(=O)[nH]c2cc1OC` (configuration not stated), the displacement was -5%.

On to `COCCN1C(=O)c2ccccc2C(C(=O)NCCN(C)C)C1c1ccc(F)cc1` (configuration not stated), for which the displacement is -4.9%.

`CCCCn1c(=O)n(CC(=O)Nc2ccc(C)c(Cl)c2)c(=O)c2c1ncn2Cc1ccco1`: the displacement is -21.2%.

Consider `CCOc1ccc(CC(C(=O)NN)C(=O)NN)cc1CN(C)C`, for which the displacement was 2.3%.

Regarding `COc1ccc(Br)cc1CNC(=O)C1CCCN(S(C)(=O)=O)C1` (configuration not stated), the displacement was -2%.

Regarding `OC(COc1ccc2c(c1)OCO2)CN1CCc2ccccc2C1` (configuration not stated), the displacement is 1.3%.

Turning to `COCCNC(=O)C(c1ccc(C)o1)N(Cc1ccco1)C(=O)c1snc(C(N)=O)c1N` (configuration not stated), the displacement was 5.3%.

As for `CC1=CN2C(=NC(=O)CC2(C)C(=O)N(CC(=O)NC2CCCC2)c2ccccc2C)C=C1` (configuration not stated), the displacement was -1.4%.

With `CC(=O)OCCn1c(Br)nc2c1c(=O)[nH]c(=O)n2C`, the displacement is 4.4%.

In the case of `Cc1nc2c(C(=O)N3CCCCC3)cnn2c(C)c1Cc1ccccc1F`, the displacement is 2.6%.

Turning to `COC(=O)[C@H](Cc1ccccc1)NC(=O)N1CCC(C)CC1`, the displacement was -1.3%.

For `CN1CCN(S(=O)(=O)c2ccc(N3CCN(S(=O)(=O)/C=C/c4ccccc4)CC3)nc2)CC1`, the displacement was -5.3%.

Take `Cn1cnnc1SCCC(=O)Nc1ccc(Cl)cc1`: the displacement was 4.9%.

In the case of `CC1CCCCC1NC(=O)Cn1ncc2ccccc21` (configuration not stated), the displacement is -0.3%.

On to `CCC(Sc1nc2n[nH]c(C)c2c(=N)n1-c1cccc(Cl)c1C)C(=O)N(CC)CC` (configuration not stated), for which the displacement is -7.7%.

In the case of `Cc1ccc(-c2noc(C3CCCN(C(=O)c4ccccc4)C3)n2)o1` (configuration not stated), the displacement is 1.4%.

Consider `CCc1ccc2nc(NC3=NCN(CCOC)CN3)nc(C)c2c1`, for which the displacement is 0.7%.

Consider `Cc1ccc(N2CN=C(c3ccccc3)NC2=S)cc1`, for which the displacement was -3.8%.

Regarding `CCOC(=O)c1ccc(NC(=O)CSc2nc(C)cc(=O)[nH]2)cc1`, the displacement is -2.1%.

Take `O=C(NC1CCCCCCC1)c1ccco1`: the displacement was -2.6%.

On to `Cc1c(/C=C/C(=O)c2cccs2)cnn1C`, for which the displacement was 0.7%.

In the case of `CCOc1cccc(C(=O)Nc2ccc(N(CC)CC)cc2)c1`, the displacement is -1.7%.

On to `O=C1c2ccsc2SCCN1Cc1ccc(Cl)cc1`, for which the displacement is 3.5%.

Take `Nc1ccccc1SCc1cn2cccnc2n1`: the displacement was -0.9%.

As for `CC(C)[C@H](NC(=O)OC(C)(C)C)c1nnc(SCc2cccc(F)c2)o1`, the displacement is 6.2%.

Take `CC(C)(C)c1ccc(-c2nnc(SCCN3C(=O)c4ccccc4C3=O)o2)cc1`: the displacement was -4.1%.

With `CCCn1nnc(NC(=O)c2ccccc2Br)n1`, the displacement is -4.1%.

As for `Cc1ccc2nc(NC(=O)c3cccs3)sc2c1`, the displacement is 1.4%.

In the case of `Cc1ccccc1-n1c(=O)cc(N2CCN(C(=O)c3ccco3)CC2)[nH]c1=O`, the displacement was -0.4%.

On to `COc1ccc2[nH]cc(C(=O)CN3CCN(C(=O)c4ccco4)CC3)c2c1`, for which the displacement is -1.6%.

Turning to `COc1ccc(C2C(C(=O)NC(C)C)c3ccccc3C(=O)N2C)cc1OC` (configuration not stated), the displacement is -8.3%.

Regarding `COc1ccc(C(=O)CN2C(=O)c3ccccc3C2=O)c(OC)c1C`, the displacement is -1.2%.

As for `O=C(CC12CC3CC(CC(C3)C1)C2)NCO`, the displacement is -2.2%.

With `CCCCOCC(O)Cn1c(C)nc2ccccc21` (configuration not stated), the displacement is -2.3%.

For the compound `CN=C1SC(CC(=O)Nc2cccc(Cl)c2Cl)C(=O)N1C` (configuration not stated), the displacement was 0%.

Take `COc1nc(OC)nc(N2CCCCCC2)n1`: the displacement was 7.4%.

Consider `c1cncc(-c2nc3cc(Cc4ccc5oc(-c6cccnc6)nc5c4)ccc3o2)c1`, for which the displacement was -0.1%.

`COCCCn1c(SCC(=O)Nc2ccc3c(c2)OCCO3)nnc1-c1ccoc1C`: the displacement is -9.3%.

With `Cn1cccc1Cc1nnc(SCC(=O)NCc2ccccc2)n1-c1ccc(F)cc1`, the displacement is 1.3%.

Take `CC(C)CC(=O)Nc1ccc(-c2cn3ccsc3n2)cc1`: the displacement is 3%.

Regarding `CCOC(=O)c1sc(=S)n(-c2ccccc2OC)c1N`, the displacement was 4.2%.

With `COc1ccc(N(CC(=O)Nc2cc(OC)ccc2OC)S(=O)(=O)c2c(C)nn(C)c2C)cc1`, the displacement was -0.1%.

In the case of `Oc1c(Cl)cc(Cl)cc1Sc1cc(Cl)cc(Cl)c1O`, the displacement was 11.6%.

As to `Oc1c(Cl)cc(Cl)c2c1NCCC2`, the displacement was 1%.

Take `NC(=O)CSc1nnc(Cc2ccc3c(c2)OCO3)n1C1CCCCC1`: the displacement was -4.2%.

Regarding `COc1cccc(Nc2c(F)c(F)c(F)c(F)c2C(=O)O)c1`, the displacement was 3.7%.

For the compound `CC1(C)CC(=O)C2=C(C1)OC(N)=C(C#N)C21C(=O)N(Cc2ccccc2Cl)c2ccccc21` (configuration not stated), the displacement was -38.5%.

`O=C(CSc1nc(-c2ccco2)cc(C(F)(F)F)n1)NC1CCCCCCC1`: the displacement is -4.2%.

For `Cc1ccc2c(c1)N(Cc1ccc3c(c1)OCO3)C(=O)C(C)O2` (configuration not stated), the displacement was -2.1%.

With `O=C(Cn1cnc2c(nnn2Cc2ccccc2)c1=O)N1CCCc2ccccc21`, the displacement is 2%.

Consider `CC(=O)NCCc1ccc(S(=O)(=O)NC2OC(=O)c3ccccc32)cc1` (configuration not stated), for which the displacement is -3.3%.

Take `CC1(C)Cc2c(c(N3CCOCC3)nc3sc4c(=O)[nH]cnc4c23)CS1`: the displacement was -5%.

In the case of `C=CCN1C(=O)C2C(C(=O)NCc3ccccc3)C3C=CC2(O3)C1C(=O)NC(C)(C)C` (configuration not stated), the displacement was -3.6%.

As for `O=C1CCCCCN1CSc1nc2ccccc2s1`, the displacement is 5.1%.

Take `CCOC(=O)N1CCN(C(=O)CN(c2ccc3c(c2)OCO3)S(C)(=O)=O)CC1`: the displacement is 0.1%.

Regarding `Oc1ccccc1-c1cc(-c2ccco2)[nH]n1`, the displacement was 1.3%.

Consider `CC(=O)Nc1ccc(S(=O)(=O)N(C)CC(=O)Nc2ccccc2N2CCOCC2)cc1`, for which the displacement was -0.5%.

Turning to `COc1ccc(-c2nc(CS(=O)CC(=O)NCc3cccnc3)c(C)o2)cc1` (configuration not stated), the displacement was 1.8%.

In the case of `Cc1ccc(C)c(N(CC(=O)NC2CCCC2)C(=O)CCCC(=O)Nc2ccccn2)c1`, the displacement was 4.6%.

For `CN1CCc2c(sc3c2C(=O)NC(/C=C/c2ccco2)N3)C1` (configuration not stated), the displacement is 5.2%.

For `CCOc1c(Cl)cc(C(=O)NCCN2CCCCC2)cc1Cl`, the displacement was -10.7%.

Take `Cc1ccccc1NC(=O)Cn1cccc1`: the displacement is -0.7%.

On to `Cc1ccc(-c2nn3c(-c4ccco4)nnc3c3ccccc23)cc1S(=O)(=O)NCC1CCCO1` (configuration not stated), for which the displacement is 1%.

Turning to `CC1CC(C)CN(CCCNC(=O)C2CCN(S(=O)(=O)N3CCCCC3)CC2)C1` (configuration not stated), the displacement was -3.8%.

Turning to `O=C(Nc1ccc(-c2nc3ccccc3[nH]2)cc1)c1ccco1`, the displacement was -7.1%.

In the case of `CC(C)N(C#N)c1nc(N2CCOCC2)nc(N2CCOCC2)n1`, the displacement was 9.4%.

Consider `CC1=C(C(=O)N(C)CCC#N)C2(CCCCC2)OC1=O`, for which the displacement was -1.4%.

On to `O=C(NC(Cc1ccccc1)c1nc2ccccc2[nH]1)C1CC(=O)N(c2ccc3c(c2)OCCO3)C1` (configuration not stated), for which the displacement was -10.1%.

Turning to `Cc1ccc(C(=O)Nc2cc(=O)n(C)c(=O)n2C)o1`, the displacement was 5.3%.

Take `O=C(CCCn1c(=S)[nH]c2cc3c(cc2c1=O)OCO3)N1CCN(c2ccccn2)CC1`: the displacement is -4.4%.

Consider `Cc1cnc(NC(=O)c2cc3c(C)nn(-c4ccccc4)c3s2)s1`, for which the displacement was -5.6%.

For the compound `CC1CCN(C(=O)c2cc(-c3ccccc3O)on2)CC1`, the displacement was -5%.

Consider `CCOC(=O)C1CCCN(CCC(=O)Nc2ccc(C)cc2)C1` (configuration not stated), for which the displacement is -2.2%.

For the compound `CCCCN(C(=O)CNC(=O)c1ccco1)C(C(=O)NC1CCCC1)c1ccc(OC)cc1` (configuration not stated), the displacement is 2.3%.

For the compound `O=C(Nc1ccc(F)c(F)c1)c1cccnc1`, the displacement is -5.4%.

For the compound `Cc1cc(C(=O)CN2C(=O)NC(c3ccccc3)(c3ccccc3)C2=O)c(C)n1Cc1ccccc1`, the displacement was -22.9%.

In the case of `Cc1nnc(SCC(=O)Nc2ccc(S(=O)(=O)N3CCCCC3)cc2)s1`, the displacement is -3.1%.

Regarding `CN(C)S(=O)(=O)c1ccc(NC(=O)c2c(F)cccc2Cl)cc1`, the displacement was -2.2%.

On to `Cc1c(C(=O)OCC(=O)N2c3ccccc3CC2C)oc2ccccc12` (configuration not stated), for which the displacement is -0.6%.

As to `O=C(NCCN1CCOCC1)Nc1ccc(Cl)cc1Cl`, the displacement is -6.7%.
